Assay outcomes: PubChem, National Center for Advancing Translational Sciences (NCATS)
PI4K2A block – qHTS for small molecular inhibitors of PI4K2A | purified PI4K2A, ADP-Glo luminescence, 1 h; hits give low values | Phosphatidylinositol 4-kinase type 2-alpha (Homo sapiens), Q9BTU6 | hit rate 0.13% among 420,000 | AID 1346378, 2018 | activity change, negative = inhibition, % at 76.9 µM; in the data active = activity change below about -50%; inconclusive = mostly about -30% to -49%;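 also: -100% = wells without enzyme as full effect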
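In this quantitative HTS, ADP production by PI4K2A was quantified luminescently after 1 h at ambient temperature; 100 microM adenosine served as plate-quality control.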
TrxR1 substrate – qHTS Assay for Substrates of Mammalian Selenoprotein Thioredoxin Reductase 1 (TrxR1): qHTS. AID 588456, 2011. Potency, µM (highest dose often 114 µM), for inactives: top-dose activity change, negative = substrate turnover. purified TrxR1 substrate turnover, NADPH consumption readout. hit rate 0.01% among 390,000. Thioredoxin reductase 1, cytoplasmic (Rattus norvegicus), O89049; also: potency is read from the fitted curve at half-maximal effect; % is scaled to controls: 0 for no effect and ±100 for the full control effect; nearly all actives have a fitted effect of over 50% in size
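Rat TrxR1, dispensed at 90 nM, was prereduced with 400 uM NADPH (final) for 5 min at ~22 deg C, then incubated with compound 15 min before 400 uM selenite. A first-read NADPH fluorescence drop versus no-compound background flagged substrates.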
Coupling enz – qHTS Assay for Inhibitors of Fructose-1,6-bisphosphate Aldolase from Giardia Lamblia: Coupling assay counterscreen | coupling enzyme system counterscreen, AmpLite Red fluorescence | activity change, negative = inhibition, % at 58.2 µM, hits read low | hit rate 0.67% among 290,000; in the data active = activity change below about -30%; also: % is scaled to controls: 0 for no effect and ±100 for the full control effect
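Final compound at 57.5 uM, incubated 10 min at RT with coupling enzyme reagent (glyceraldehyde-3-phosphate), then 20 min with substrate and AmpLite Red detection. Fluorescence read at 525/598 nm; tests interference with the coupling assay, not aldolase inhibition.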
Giardia kill – Small Molecules that selectively kill Giardia lamblia: qHTS | activity change, % at 7.66 µM, hits read low | AID 540267, 2011 | Giardia lamblia trophozoite viability | hit rate 0.15% among 340,000; in the data active = activity change below about -80%; inconclusive = between about -30% and that limit;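 also: parasites exposed to compound for two days anaerobically before the ATP read; % is scaled to controls: 0 for no effect and ±100 for the full control effect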
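Compounds were tested on trophozoites seeded at 100 cells/well and held 48 hrs at 37 deg C anaerobically. An ATP-based luminescent kit measured the remaining live cells.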
TrxR1 inh-1 – qHTS Assay for Inhibitors of Mammalian Selenoprotein Thioredoxin Reductase 1 (TrxR1): qHTS; hit rate 1% among 390,000; Potency, µM (highest dose often 114 µM), inactives show at the highest dose activity change, negative = inhibition, usual class: inhibitors; recombinant rTrxR1, NADPH fluorescence consumption, selenite substrate; Thioredoxin reductase 1, cytoplasmic (Rattus norvegicus), O89049; AID 588453, 2011; also: potency is read from the fitted curve at half-maximal effect; % is scaled to controls: 0 for no effect and ±100 for the full control effect; nearly all actives have a fitted effect of over 65% in size
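Rat TrxR1 (90 nM in the dispensed reagent) was pre-reduced with 400 uM NADPH for 5 min at room temperature, then incubated with compound for 15 min. After 400 uM selenite was added, NADPH fluorescence (Ex 340/Em 450 nm) was followed for 8 min.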
GALK inh – qHTS Assay for Inhibitors of Human Galactokinase (GALK) | P51570 | Purified GALK, Kinase-Glo residual ATP luminescence | Potency, µM (titrated, usually from 57.5 µM), for inactives: at the top dose activity change, negative = inhibition, hits mostly inhibitors | hit rate 0.007% among 270,000 | AID 1868, 2009; also: potency is read from the fitted curve at half-maximal effect; % is scaled to controls: 0 for no effect and ±100 for the full control effect
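Human GALK (5 nM) with 35 uM ATP and 100 uM galactose in 20 mM HEPES pH 8.0, 5 mM MgCl2, 60 mM NaCl, 1 mM DTT, 0.01% BSA. After 1 h at room temperature, leftover ATP was read by Kinase-Glo Plus luminescence.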
CASP1 redox cat – Concentration-Response Counterscreen for Redox Active Inhibitors of Caspase-1: Catalase | caspase-1 Ac-WEHD-AFC fluorescence rate, catalase buffer | AID 888, 2007 | Potency, µM (doses to about 57.5 µM), for inactives: at the top dose activity change, negative = inhibition, most hits filed as inhibitors | shares compounds with Coupling enz | 30 tested, under 10 active; active = well fitted inhibition curve with a large enough effect in the main read-out, with a control signal flat; inconclusive = small, poorly fitted or top-dose-only effect, or a change in a side signal; inactive = no such curve, though single readings can be large or run the other way
CASP1 inh CRC – Confirmation Concentration-Response Assay for Allosteric/Competitive Inhibitors of Caspase-1; shares compounds with Coupling enz; purified caspase-1, fluorogenic substrate cleavage; Potency, µM (titrated, usually from 57.5 µM), without a hit: at the highest dose activity change, negative = inhibition, most hits filed as inhibitors; hit rate 20% among 60; active = well fitted inhibition curve with a large enough effect in the main read-out, with a control signal flat; inconclusive = small, poorly fitted or top-dose-only effect, or a change in a side signal; inactive = no such curve, though single readings can be large or run the other way
Casp7 confirm – Confirmation Concentration-Response Assay for Allosteric/Competitive Inhibitors of Caspase-7; shares compounds with Coupling enz; recombinant caspase-7, fluorogenic substrate cleavage; Potency, µM (series often up to 57.5 µM), without a hit: at the highest dose activity change, negative = inhibition, most hits filed as inhibitors; 60 tested, under 10 active; AID 897, 2007; active = well fitted inhibition curve with a large enough effect in the main read-out, with a control signal flat, not every such curve was filed as active; inconclusive = small, poorly fitted or top-dose-only effect, or a change in a side signal; inactive = no such curve, though single readings can be large or run the other way
Casp7 cysteine – Concentration-Response Counterscreen for Redox Active Inhibitors of Caspase-7: Cysteine | shares compounds with Coupling enz | caspase-7 enzyme with cysteine, fluorogenic substrate, redox counterscreen | Potency, µM (top dose mostly 57.5 µM), without a hit: at the highest dose activity change, negative = inhibition, most hits filed as inhibitors | 60 tested, under 10 active | AID 908, 2007; active = well fitted inhibition curve with a large enough effect in the main read-out, with a control signal flat; inconclusive = small, poorly fitted or top-dose-only effect, or a change in a side signal; inactive = no such curve, though single readings can be large or run the other way
Casp7 catalase – Concentration-Response Counterscreen for Redox Active Inhibitors of Caspase-7: Catalase | shares compounds with Coupling enz | 30 tested, under 10 active | Caspase-7 Ac-DEVD-AFC fluorescence rate, catalase buffer | Potency, µM (doses to about 57.5 µM), without a hit: top-dose activity, negative = inhibition, most hits filed as inhibitors | AID 909, 2007; active = well fitted inhibition curve with a large enough effect in the main read-out, with a control signal flat; inconclusive = small, poorly fitted or top-dose-only effect, or a change in a side signal; inactive = no such curve, though single readings can be large or run the other way
CASP1 redox cys – Concentration-Response Counterscreen for Redox Active Inhibitors of Caspase-1: Cysteine. Potency, µM (top dose mostly 57.5 µM), inactives show at the top dose activity change, negative = inhibition, actives largely listed as inhibitors. 60 tested, under 10 active. recombinant caspase-1, fluorogenic substrate, cysteine buffer. shares compounds with Coupling enz; active = well fitted inhibition curve with a large enough effect in the main read-out, with a control signal flat; inconclusive = small, poorly fitted or top-dose-only effect, or a change in a side signal; inactive = no such curve, though single readings can be large or run the other way
GR inh – qHTS Assay for Inhibitors of Mammalian Selenoprotein Thioredoxin Reductase 1 (TrxR1): Counterassay in Glutathione Reductase (GR); activity change, negative = inhibition, % at 57.1 µM; 55 tested, under 10 active; AID 652020, 2013; purified GR, DTNB reduction absorbance 405 nm kinetic; shares compounds with TrxR1 inh-1
TrxR1 inh-2 – qHTS Assay for Inhibitors of Mammalian Selenoprotein Thioredoxin Reductase 1 (TrxR1): Hit Validation in Primary Screen. recombinant TrxR1, NADPH fluorescence consumption, selenite substrate. Potency, µM, hits mostly inhibitors. hit rate 50% among 55. shares compounds with TrxR1 inh-1
TrxR1 insulin MOA – qHTS Assay for Inhibitors of Mammalian Selenoprotein Thioredoxin Reductase 1 (TrxR1): Insulin MOA Assay. shares compounds with TrxR1 inh-1. TrxR1 Trx-coupled insulin reduction, NADPH absorbance 340 nm. Potency, µM. hit rate 20% among 55. AID 652037, 2013;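 active = compounds with a measured potency under 100 micromolar; inconclusive = filed, but no rule given; inactive = potency at or above that, or unmeasurable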
TrxR1 inh-3 – qHTS Assay for Inhibitors of Mammalian Selenoprotein Thioredoxin Reductase 1 (TrxR1): DTNB Assay; purified TrxR1, DTNB reduction, A412; Potency, µM; hit rate 90% among 55; shares compounds with TrxR1 inh-1; AID 652256, 2013;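 active = a half-inhibiting concentration could be measured and was below 100 µM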
* = called active by the depositor; i = inactive; ? = inconclusive; . = no result shown; [ ] = remark or other dose. Only some compounds are listed: those with a hit (about 1.5% of all), similar ones and a draw of the others. Unless noted, calls follow the shape of the dose curve; as a rule, active = well fitted curve in the direction sought with a large enough effect; inconclusive = small, poorly fitted or top-dose-only effect, or another doubt; inactive = no such curve, though single readings can be large; an effect the other way counts as inactive or inconclusive.

SMILES	PI4K2A block	TrxR1 substrate	Coupling enz	Giardia kill	TrxR1 inh-1	GALK inh	CASP1 inh CRC	Casp7 confirm	Casp7 cysteine	CASP1 redox cys	others
O=[N+]([O-])c1ccc(O)c(C=Nc2ccc3c(c2)OCO3)c1	2	-3%	1	-12	?	0%	.	.	.	.
CN(C)c1ccc(/C=C/c2ccnc3ccc(F)cc23)cc1	.	-6%[57.1 µM]	.	.	1%[57.1 µM]	.	.	.	.	.
CC(C)(C)C(=O)NC(=S)Nc1ccc(S(=O)(=O)Nc2nccs2)cc1	-2	1%[57.1 µM]	7	-20	-22%[57.1 µM]	-2%	.	.	.	.
O=C(N1CCCC1)n1ncc(-c2ccc(-c3ccccc3)cc2)n1	-8	.	.	.	.	.	.	.	.	.
Cc1cc(O)c(-c2n[nH]c3c2C(c2cccc(O)c2)N(Cc2cccnc2)C3=O)cc1Cl (centres undefined)	3	-13%	3	1	-10%	-1%	-7%	-25%	-30%	15%
CC(=O)c1ccc(NC(=O)CCCC(=O)c2ccccc2)cc1	3	7%	3	42	30%	2%	.	.	.	.
Cc1ccc(NC(=O)N2CCC(c3nc4c(nnn4Cc4cccc(Cl)c4)c(=O)[nH]3)CC2)cc1	-1	6%[57.1 µM]	1	-17	18%	-1%	-10%	?	?	3%
O=c1cnnc(SCCc2ccccc2)[nH]1	-1	1%	11	-6	8%	0%	-6%	-2%	-6%	5%	CASP1 redox cat=4%;Casp7 catalase=2%
C[C@]12CCC(=O)C=C1[C@@H]1C[C@@H]1[C@H]1[C@@H]3[C@@H]4C[C@@H]4[C@@]4(CCC(=O)O4)[C@@]3(C)CC[C@@H]12	0	.	.	.	.	.	.	.	.	.
O=C(c1ccc(Cl)c(Cl)c1)N(Cc1ccco1)c1ccc(O)cc1	3	-4%	6	-9	6%	1%	-3%	?	?	8%	CASP1 redox cat=-10%;Casp7 catalase=32µM*
O=C(Nc1ccc2c(c1)OCO2)C1CCCN(c2nc3ccccc3s2)C1 (centres undefined)	0	3%	-7	-8	18%	-3%	-9%	-7%	-4%	7%	CASP1 redox cat=1%;Casp7 catalase=-6%
CCCCCCC(=O)N1CCC(c2nc3c(nnn3Cc3ccccc3Cl)c(=O)[nH]2)CC1	3	-4%	-3	22	12%	0%	-14%	4µM*	5µM*	2%
Cc1cccc(N2CCN(c3cc(C)nc4nnnn34)CC2C)c1 (centres undefined)	3	-3%	-13	-19	32µM*	-1%	.	.	.	.	GR inh=1;TrxR1 inh-2=?;TrxR1 insulin MOA=84µM*;TrxR1 inh-3=0.11µM*
NNC(=O)c1ccc2nc(-c3ccc(Br)cc3)cn2c1	-14	52%	-3	10	14%[57.1 µM]	-3%	.	.	.	.
COC(=O)c1ccc(C2c3c(oc4ccccc4c3=O)C(=O)N2CCCN2CCOCC2)cc1 (centres undefined)	-1	7%[57.1 µM]	1	-20	10µM*	2%	.	.	.	.	GR inh=-8;TrxR1 inh-2=?;TrxR1 insulin MOA=i;TrxR1 inh-3=1.2µM*
Brc1cccc[n+]1CCCCCC[n+]1ccccc1Br	.	7%	.	.	?	.	.	.	.	.
Cc1ccc(C)c(NC(=O)Cn2c(=O)n(CC3CCCO3)c(=O)c3ccccc32)c1 (centres undefined)	-8	9%	.	.	14%	.	.	.	.	.
CCc1ccc(C2c3c(-c4ccccc4O)n[nH]c3C(=O)N2Cc2cccnc2)cc1 (centres undefined)	1	-1%	.	.	4%	.	.	.	.	.
CN(C)c1ccc(/C=C2\C=Cc3ccccc32)c(F)c1	.	-9%[0.0914 µM]	.	.	-26%	.	.	.	.	.
